Bioassay records deposited in PubChem by several laboratories.
HMGR II inh: inhibitors of class II HMG-CoA reductase from Enterococcus faecalis | purified E. faecalis HMGR, NADPH absorbance 340 nm kinetic | inhibition, % at 10 µM | hit rate 0.41% among 190,000;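 active = inhibition above a set limit, the median over all tested compounds plus 3 SD, cut at about 9.5% in these data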;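 note: enzyme runs in reverse so mevalonate oxidation gives rising NADPH absorbance; 0% = complete reaction with DMSO and 100% = background rate lacking mevalonate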
PGE2 EP2 inh: EP2 receptor (human) inhibition | P43116 | C6 glioma cells expressing human EP2, cAMP TR-FRET; cells stimulated with saturating PGE2 | inhibition, % at 25 µM | hit rate 0.52% among 260,000 | AID 1422;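 active = percent inhibition above 40 after rounding to a whole number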;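 note: rat C6 glioma host cells with rolipram phosphodiesterase inhibitor present; the protocol text gives 20 µM as final concentration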
Calpain2 inh: inhibitors of pig calpain II; purified calpain II, fluorogenic peptide substrate, 30 min; inhibition, % at 16 µM; hit rate 0.37% among 220,000; AID 1236;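 active = inhibition above about 50%, limit read from the data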
EP2 modulator: modulates human prostaglandin E2 receptor EP2 signaling. P43116. EP2-expressing cells, cAMP HTRF FRET, PGE2 co-stimulation. induction, % at 25 µM. hit rate 0.83% among 260,000;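 active = compounds whose cAMP rise, as percent of the full-agonist control response, exceeds 60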;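 note: rat C6 glioma line stably carrying human EP2 under a CMV promoter; the protocol text gives 20 µM as final concentration; 100% = response of wells given 1 µM PGE2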
Furin inhibitor: inhibitors of human furin; P09958; purified furin, fluorogenic substrate cleavage; inhibition, % at 20 µM or 30 µM; hit rate 0.061% among 220,000; AID 463115; in the data active = inhibition above about 25%
Target sequence (P09958 108-714 limits assumed): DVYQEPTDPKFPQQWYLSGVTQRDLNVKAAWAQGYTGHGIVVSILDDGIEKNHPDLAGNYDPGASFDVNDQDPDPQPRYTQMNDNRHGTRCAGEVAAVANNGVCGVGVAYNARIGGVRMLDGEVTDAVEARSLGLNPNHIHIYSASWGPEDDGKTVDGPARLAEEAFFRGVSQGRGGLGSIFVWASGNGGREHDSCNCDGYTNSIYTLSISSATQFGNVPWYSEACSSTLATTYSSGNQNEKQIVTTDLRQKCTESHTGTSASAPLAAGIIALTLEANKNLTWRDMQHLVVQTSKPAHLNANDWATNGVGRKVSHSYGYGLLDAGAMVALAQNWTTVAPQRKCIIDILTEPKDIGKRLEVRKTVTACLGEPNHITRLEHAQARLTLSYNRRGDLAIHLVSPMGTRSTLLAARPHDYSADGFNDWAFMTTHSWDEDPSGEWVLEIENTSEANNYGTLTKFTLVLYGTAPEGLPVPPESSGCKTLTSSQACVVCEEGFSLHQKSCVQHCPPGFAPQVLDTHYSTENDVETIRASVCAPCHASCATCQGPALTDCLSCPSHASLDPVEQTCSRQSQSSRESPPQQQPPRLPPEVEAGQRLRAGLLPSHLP
Starred values were filed as active, the others as inactive; . = no result shown; ! = a repeat was not active. The list is not random: actives were taken first. Their share in the collection is about 1.9%.

SMILES	HMGR II inh	PGE2 EP2 inh	Calpain2 inh	EP2 modulator	Furin inhibitor
Nc1nc(/C=C/c2c[nH]c3ccccc23)nc(-c2ccccc2O)n1	.	91.4*	.	-117.1	.
CC1CN(C(=O)c2cccc(S(=O)(=O)Nc3ccc(Cl)cc3)c2)CC(C)O1 (stereo not drawn)	24.2*	5.2	-10.9	4.0	-19.6
NC(N)=NC(N)=Nc1ccccc1	.	7.2	.	-0.1	.
C[C@H](NC(=O)c1nc[nH]c1C(=O)N[C@@H](Cc1ccccc1)C(=O)OC(C)(C)C)c1ccccc1	-1.5	9.2	20.2	64.5*	-20.3
O=S(=O)(Nc1nccs1)c1cc(Cl)ccc1Cl	-1.3	9.6	-49.3	61.3*	-26.8
CC(=O)N=c1sc2nc3ccccc3nc2n1N(C(C)=O)C(C)=O	-1.1	81.3*	-23.1	23.5	-7.7
CCOc1ccc(S(=O)(=O)N(C)C)cc1-c1nc2c(C(C)(C)C)nn(C)c2c(=O)[nH]1	-4.5	36.5	-168.2	14.4	-11.7
O=C1C2CCCCC2C(=O)N1Cc1ccccc1 (stereo not drawn)	-0.8	5.4	-10.5	-3.6	-16.6
CCOc1ccc2[nH]c(=O)c(C(c3nnnn3C(C)(C)C)N3CCN(C4CCCCC4)CC3)cc2c1 (stereo not drawn)	.	9.6	.	-1.0	.
COc1ccc(-c2nc(CN3CCCCC3c3cccnc3)c(C)o2)c(F)c1 (stereo not drawn)	16.2*	10.6	-55.2	-4.4	-27.4
O=C(CN1C(=O)NC2(CCCC2)C1=O)Nc1ccc(S(=O)(=O)N2CCOCC2)cc1	-1.4	4.1	30.2	60.6*	-18.7
CC(C)c1nc2sc3c(=O)[nH]cnc3c2c2c1CCCC2	.	9.0	-9.6	43.0	-13.2
CCOC(=O)c1cnc(-n2nc(C)cc2C)nc1Nc1ccc(N(C)C)cc1	-9.3	7.1	15.0	62.1*	-22.1
Cc1ccc(C(=O)N2C(=O)C(c3ccccc3)Oc3ccccc32)cc1 (stereo not drawn)	.	9.8	8.0	87.2*	-13.6
CCS(=O)(=O)c1ccc(OC)c(N=Nc2ccc(O)c3ncccc23)c1	-2.9	9.5	-19.6	39.8	-8.9
COc1ccc(-c2c(C)nn3c(C)c(Cl)c(C)nc23)cc1	.	2.1	.	37.8	.
CN(C)S(=O)(=O)c1cccc(C(=O)Nc2ccc(S(=O)(=O)N3CCCC3)cc2)c1	13.7*	3.7	19.6	-21.4	-25.4
CCN(CC)S(=O)(=O)c1ccc(C(=O)NCCc2ccccn2)cc1	-5.8	7.8	-13.2	-2.4	-12.6
CCOC(=O)c1c(-c2ccccc2)csc1NC(=O)CSc1nnnn1C	1.4	7.9	-11.2	16.7	-13.2
CN1CCc2c(OCC(=O)N3CCCc4ccccc43)cccc2C1=O	3.3	4.2	-28.2	-12.0	-13.9
COC(=O)c1ccccc1NC(=O)CC(NCc1ccccc1)C(=O)O (stereo not drawn)	.	14.6	.	.	-2.2
NC(N)=NC(N)=Nc1c(F)c(F)c(F)c(F)c1F	.	63.8*	.	-122.5	.
O=S(=O)(Nc1nccs1)c1ccc(Br)cc1	-2.3	4.2	-6.1	14.3	-16.1
CC[n+]1c(/C=C/c2ccc(N(C)C)cc2)ccc2ccccc21	3.1	66.1*	37.2	-49.4	-2.5
O=C(CN1C(=O)c2ccccc2S1(=O)=O)NCCSCc1ccccc1	.	5.4	.	-66.9	.
SMILES	HMGR II inh	PGE2 EP2 inh	Calpain2 inh	EP2 modulator	Furin inhibitor
O=C(CSc1nnc(COc2cccc3cccnc23)o1)N1CCCC1	12.4*	9.7	-59.9	8.0	-18.4
CC(C)COP(=O)(OCC(C)C)C(Nc1ccccc1)c1ccccc1 (stereo not drawn)	.	3.3	15.0	70.4*	3.4
COc1ccccc1Nc1nc2cc(C)ccc2cc1C#N	-3.3	10.1	-170.1	4.3	-32.8
CCCN1C/C(=C/c2ccc3c(c2)OCO3)C(=O)/C(=C/c2ccc3c(c2)OCO3)C1	-5.1	9.2	-47.3	38.2	-21.8
N#Cc1c(Cl)cccc1Oc1ccc(S(=O)(=O)Nc2ccccc2)cc1	.	10.2	51.0*	-30.5	-1.3
COc1ccccc1NC(=S)N1CCCc2ccccc21	16.1*	6.2	-4.0	-13.6	-27.9
CCN(CC)c1ccc(-c2n[nH]c(=S)n2-c2ccccc2C)cc1	14.1*	4.7	4.8	30.4	-26.3
O=C(Nc1cccc([N+](=O)[O-])c1)c1cccc(C(=O)Nc2cccc([N+](=O)[O-])c2)c1	.	9.4	55.8*	-7.7	-4.0
O=C(Nc1cccc(NC(=O)c2cccs2)c1)c1ccc([N+](=O)[O-])o1	.	23.0	0.2	-42.8	-23.6
O=C(c1cc(-c2ccccn2)n[nH]1)N1CCN(CCOc2ccc(F)cc2)CC1	.	7.5	.	-49.6	.
COc1ccc2cc(CN(Cc3ccc(C)cc3)C(=O)Nc3ccccc3OC)c(=O)[nH]c2c1	.	4.8	.	-11.3	.
Cc1ccc(Cn2nnc3c(=O)n(CC(=O)NCc4ccco4)cnc32)cc1	19.6*	10.7	-25.6	30.8	-23.8
CCOc1ccc(-c2nnn(CC(=O)N3CCCC(C)C3)n2)cc1 (stereo not drawn)	12.9*	1.0	8.0	-28.9	-22.7
CSc1nc(=S)c2[nH]c(=S)[nH]c2[nH]1	.	44.5*	14.8	23.6	-21.3
COc1cc2c(cc1CCNS(=O)(=O)c1ccc(N3CCCC3=O)cc1)CCC2	.	4.6	.	-87.5	.
CCCn1ncc(C(=O)N2C[C@H](C(=O)OC)[C@@H](c3ccc(F)cc3)C2)c1C	.	.	.	-28.7	.
O=C(CCNc1ccccc1)c1cccc([N+](=O)[O-])c1	-4.8	.	50.6*	-10.0	-3.0
CCC(=O)c1cn(CC(=O)N2CCCCC2)c2ccccc12	.	10.1	.	-12.6	.
Cc1cc(C)nc(NC(=O)CCC2CCCC2)c1	9.9*	8.9	-5.8	5.9	-18.2
NC(=O)c1ccccc1N/C=C/C(=O)c1ccc(F)cc1	-7.7	.	-16.5	-18.0	27.2*
Cc1cc(C)c(NC(=O)CSc2nc(COc3ccccc3)nc3ccccc23)c(C)c1	-4.4	39.0	-45.6	40.4	-14.7
COc1ccc(N2CCN(C(CNC(C)=O)c3ccco3)CC2)cc1 (stereo not drawn)	-10.1	5.2	-1.1	-3.8	-21.3
COCCOC(=O)c1c(NC(=O)CN2CCOCC2)sc(C(N)=O)c1C	16.9*	7.3	-8.5	10.1	-16.8
CC(C)CCOc1ccccc1C(N)=O	9.7*	1.5	-6.1	7.8	-28.1
CC(C)(C)n1nnnc1SCC(=O)Nc1nn(-c2ccccc2)nc1C(N)=O	10.0*	5.6	-62.4	51.1	-21.4
SMILES	HMGR II inh	PGE2 EP2 inh	Calpain2 inh	EP2 modulator	Furin inhibitor
Cc1occc1-c1nnc(SCC(=O)NC(C)(C)C)n1-c1ccc(F)cc1	.	11.5	.	14.5	.
O=C1C=CC(=O)N1CCCCCCN1C(=O)C=CC1=O	-5.2	135.0*	-19.3	-1.0	-21.5
CCc1ccc(-n2nnnc2SCC(=O)Nc2nc3c(s2)CCCC3)cc1	.	22.2	.	-54.7	.
CCOC(=O)c1c2c(n3ccccc13)C(=O)c1ccccc1C2=O	.	46.4*	.	-41.5	.
CC1(C)CC(=O)C2=C(C1)OC(N)=C(C#N)C21CCN(Cc2ccccc2)CC1	-6.2	7.5	-92.6	19.8	-13.8
O=C(CCCN1C(=O)/C(=C/c2ccccc2Cl)SC1=S)NNC(=O)c1ccc(Cl)cc1Cl	.	2.6	51.9*	17.9	-14.0
Cc1cc(N2CCOCC2)nc(SCc2ccc(Cl)cc2Cl)n1	2.8	15.0	-1.0	47.6	-16.8
O=C1OC2(c3ccc(O)cc3Oc3cc(O)ccc32)c2c1c(-c1ccccc1)c(-c1ccccc1)c(-c1ccccc1)c2-c1ccccc1	.	45.2*	.	4.7	.
COCCNC(=O)CN(C(=O)CCC(=O)Nc1nccs1)c1cc(C)cc(C)c1	.	1.9	.	8.4	.
NS(=O)(=O)c1ccc(NC(=O)COC(=O)C23CC4CC(CC(C4)C2)C3)cc1	-4.8	5.6	57.9*	-25.1	6.5
O=C(COc1cc(Cl)ccc1Cl)NC(Cc1c[nH]c2ccccc12)C(=O)O (stereo not drawn)	.	10.8	.	-1.2	.
O=c1n(-c2ccccc2)c(=O)n2n1CCCC2	1.4	29.1	-40.5	18.4	-9.7
